# Rows were chosen to be rich in hits. Some 32% of all compounds tested hit in one or more screens of this group.
# PostGolgi ctrl: yeast control strain growth, post-Golgi counter-screen | efflux-deficient yeast background strain, growth absorbance A615, 16 h | inhibition, % at 10 µM | 5% of 98,000 active
# CYP2C9 inhib: blocks human cytochrome P450 2C9. CYP2C9 Supersomes, luciferin-H conversion, luminescence. inhibition, % at 5 µM. AID 777. 20% of 96,000 active;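 active = blocking of liver enzyme CYP2C9 beyond about 50% at 5 µM, limit read from the data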
# Target sequence (P11712 whole entry, looked up): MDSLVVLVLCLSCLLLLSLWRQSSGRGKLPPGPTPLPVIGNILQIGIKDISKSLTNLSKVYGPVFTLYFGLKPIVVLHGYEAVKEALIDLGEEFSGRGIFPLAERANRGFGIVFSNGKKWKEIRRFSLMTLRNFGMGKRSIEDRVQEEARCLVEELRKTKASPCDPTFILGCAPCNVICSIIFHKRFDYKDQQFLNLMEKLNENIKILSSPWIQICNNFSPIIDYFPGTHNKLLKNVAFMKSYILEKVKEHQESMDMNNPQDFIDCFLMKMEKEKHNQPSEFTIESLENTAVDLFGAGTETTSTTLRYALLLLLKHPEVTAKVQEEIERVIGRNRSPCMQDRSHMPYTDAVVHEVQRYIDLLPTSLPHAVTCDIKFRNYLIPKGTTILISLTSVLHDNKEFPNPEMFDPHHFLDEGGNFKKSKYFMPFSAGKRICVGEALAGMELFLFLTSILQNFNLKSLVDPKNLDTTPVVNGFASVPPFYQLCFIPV
# PostGolgi yeast: growth inhibition of a yeast mutant, post-Golgi transport screen; post-Golgi transport phenotypic cell assay; inhibition, % at 10 µM; 0.9% of 98,000 active;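 note: yeast cells grown in 1536-well plates; yeast grown about 18 h at 30C before absorbance read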
# CYP2C19 inhib: human CYP2C19 inhibition. P33261. CYP2C19 Supersomes, luciferin-H EGE luminescence, 30 min. inhibition, % at 5 µM. 21% of 96,000 active;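 active = CYP2C19 inhibition above a set limit at 5 µM in the primary screen, cut at about 50% in these data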;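 note: plate controls were negative control wells for no effect and 2.5 mM tranylcypromine positive control for full effect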
# CYP2C19 activ: activators of human cytochrome P450 2C19; activation factor at 5 µM; recombinant CYP2C19, luciferin-H EGE luminescence; hits give high values; 0 = fully inhibited enzyme, 1 = untreated enzyme; 96,000 tested, under 10 active; P33261;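 active = activation factor of at least 2 at 5 µM in the primary screen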;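 note: 0 = wells with 2.5 mM tranylcypromine and 1 = vehicle-only wells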
# CYP2C9 activ: increases human cytochrome P450 2C9 activity; P11712; recombinant CYP2C9, luciferin-H conversion, luminescence; hits give high values; factor 1 = untreated enzyme, 0 = blocked; activation factor at 5 µM; 1.4% of 96,000 active;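 active = activation factor of 2 or more for CYP2C9 at a 5 µM dose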;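 note: 0 = sulfaphenazole-blocked wells and 1 = vehicle-only wells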
# The depositor's hits bear a star; nt = no result shown. Cut-off read from the data, not from the text of the source, unless noted: active = inhibition above about 30%; inactive = the rest.
SMILES,PostGolgi ctrl,CYP2C9 inhib,PostGolgi yeast,CYP2C19 inhib,CYP2C19 activ,CYP2C9 activ
CCOc1cc(C)c(Cl)cc1S(=O)(=O)NCC1CCCO1 (configuration not stated),26,-25,-7,90*,0.1,1.2
CSCC[C@H](NC(=O)OC(C)(C)C)c1nnc(SCC(=O)N(C)C)o1,12,-8,3,3,1,1.1
Cn1nc(C(=O)Nc2nc3ccc(S(C)(=O)=O)cc3s2)ccc1=O,2,26,-6,-6,1.1,0.7
COc1cc(NC(=O)COc2ccc(-n3cnnn3)cc2)c(OC)cc1Cl,-3,-20,-8,14,0.9,1.2
CCCCOC(=O)Nc1nc2ccccc2s1,-2,16,-3,19,0.8,0.8
CC1(C(=O)O)CCC(C(=O)NC2CCCCCC2)C1(C)C (configuration not stated),7,-17,5,-21,1.2,1.2
Cc1ccc(S(=O)(=O)N2CCCC(C(=O)NCCc3ccc4c(c3)OCO4)C2)cc1 (configuration not stated),5,36,-4,49,0.5,0.6
CCOC(=O)c1c(C)[nH]c(C(=O)CSc2ccccc2)c1C,11,96*,9,84*,0.2,0
Cc1cccc(NC(=O)CSc2nc3ccc(N4C(=O)c5ccccc5C4=O)cc3s2)c1C,3,70*,3,30,0.7,0.3
CCCCC(=O)NC(N1CCCCC1)C(Cl)(Cl)Cl (configuration not stated),4,18,-7,59*,0.4,0.8
CCc1c(C#N)c(SCCC(=O)Nc2ccc(OC)cc2)nc2c1C(=O)CC(C)(C)C2,5,84*,-3,83*,0.2,0.2
CCOc1ccc(C(=O)NC(=S)Nc2ccccc2N2CCC(C)CC2)cc1[N+](=O)[O-],13,72*,15,27,0.7,0.3
COc1ccccc1NS(=O)(=O)c1ccc(NC(C)=O)cc1,10,-73,0,93*,0.1,1.7
CC1Cc2ccccc2N1C(=O)COC(=O)Cn1nnc(-c2ccccc2)n1 (configuration not stated),12,88*,-4,65*,0.4,0.1
Cc1cccc(N2CCN(C(=O)Cc3c(C(=O)O)[nH]c4ccc(Cl)cc34)CC2)c1C,4,87*,5,43,0.6,0.1
O=C(COC(=O)c1cccs1)NC1CCCCC1,7,18,-5,92*,0.1,0.8
COc1ccc(Cn2nnc3c(=O)[nH]c(C4CCCN(C(=O)c5ccccc5)C4)nc32)cc1 (configuration not stated),-1,nt,-1,nt,nt,nt
COc1ccccc1N/C(N)=N/c1nc(CSc2ccc(C)cc2)cc(=O)[nH]1,6,61*,6,61*,0.4,0.4
COc1ccc(-c2nc(N)ncc2Oc2ccccc2Br)c(O)c1,8,42,-5,48,0.5,0.6
CCCCCCCC(=O)N/N=C/c1ccco1,16,10,2,42,0.6,0.9
CCCCC(=O)Nc1ccc(NC(=O)CC)cc1OC,5,40,-4,10,0.9,0.6
CNC(=O)CN(c1cc(C)ccc1OC)S(=O)(=O)c1ccc(C)cc1,2,7,2,11,0.9,0.9
Cc1ccc2[nH]c(=O)c(CN(CCN3CCOCC3)C(=O)Nc3ccc(F)cc3)cc2c1,2,47,8,45,0.5,0.5
COc1ccc(N(CC(=O)NCC2CCCO2)S(=O)(=O)c2ccc(C)cc2)cc1OC (configuration not stated),-4,55*,-6,-24,1.2,0.4
COc1cc(/C=N/NC(=Nc2ccc(C)cc2)c2nc3ccccc3s2)ccc1O,55*,94*,0,24,0.8,0.1
SMILES,PostGolgi ctrl,CYP2C9 inhib,PostGolgi yeast,CYP2C19 inhib,CYP2C19 activ,CYP2C9 activ
CCOc1ccc(OCC)c(NS(=O)(=O)c2cccc3nsnc23)c1,11,33,27,24,0.8,0.7
CC(OC(=O)CN(C)S(=O)(=O)c1ccc(Cl)cc1)C(=O)Nc1cccc(Cl)c1 (configuration not stated),20,20,1,37,0.6,0.8
CCOC(=O)Cn1c(CN2CCN(c3cccc(Cl)c3)CC2)nc2c1c(=O)[nH]c(=O)n2C,9,nt,5,nt,nt,nt
Cc1cc2c(nn1)CCC/C2=N\O,-1,-14,9,-10,1.1,1.1
Cc1ccc(-n2c(C)cc(C(=O)OCC(=O)N(C)C3CCS(=O)(=O)C3)c2C)cc1 (configuration not stated),18,4,6,-3,1,1
CCOC(=O)c1c(C)[nH]c(N=Nc2ccccc2C)c1C,21,95*,-3,83*,0.2,0
CCOC(=O)C(C(=O)NCc1cccc(OC)c1)c1ncc(C(F)(F)F)cc1Cl (configuration not stated),-1,10,-5,19,0.8,0.9
COCc1[nH]nc2c1C(c1ccccc1Cl)C(C#N)=C(N)O2 (configuration not stated),5,34,5,47,0.5,0.7
CC(C)Cc1nc(N2CCCCC2)c(C#N)c2c1CCC2,10,3,22,0,1,1
COc1ccc(S(=O)(=O)Nc2ccc(F)c(Cl)c2)cc1OC,-3,56*,-4,100*,0,0.4
CCSc1nnc(NC(=O)c2ccccn2)s1,7,22,13,22,0.8,0.8
COc1ccc(S(=O)(=O)N(CC(=O)NC2CC2)c2ccc(C)cc2)cc1OC,8,13,-7,99*,0,0.9
Cc1ccc2nc(-c3ccccn3)cc(C(=O)NC3CCN(C)CC3)c2c1,1,11,20,-3,1,0.9
Cc1cc(=O)oc2cc(Oc3ncccn3)ccc12,27,7,-8,17,0.8,0.9
Cc1noc(C)c1C(=O)OCC(=O)Nc1ccccc1Oc1ccccc1,9,50,-1,35,0.7,0.5
c1csc(CCNc2ncnc3sc4c(c23)CCC4)c1,82*,46,-1,94*,0.1,0.5
COn1c(SCc2cccc(Cl)c2)nc2ccccc2c1=O,18,25,-6,30,0.7,0.8
Oc1ccc(-c2nnc(SCC3CCCCC3)o2)cc1,0,-107,-7,3,1,2.1*
O=C(Nc1cccc(Cl)c1)N(CCN1CCOCC1)Cc1ccccc1F,7,92*,0,40,0.6,0.1
Cc1csc(SCC(=O)NC23CC4CC(CC(C4)C2)C3)n1,9,6,3,33,0.7,0.9
CCOC(=O)N1CCC(N2Cc3cccc(C(=O)NCC4CCN(CC(C)C)C4)c3C2=O)CC1 (configuration not stated),12,96*,5,86*,0.1,0
COc1cccc(-n2c(=O)[nH]cc(C(=O)Nc3ccc(NC(C)=O)cc3)c2=O)c1,-2,5,-5,3,1,0.9
S=C1NC(c2ccccc2)=NCN1c1ccccc1,24,65*,4,95*,0.1,0.4
Cn1c(-c2c(N)n(C3CCCC3)c3nc4ccccc4nc23)nc2ccccc21,100*,14,24,6,0.9,0.9
O=C(CSc1ncnc2sc3c(c12)CCCC3)c1ccco1,46*,-3,0,-2,1,1
Cc1ccc(N(C(=O)c2sc(C)nc2C)C(C(=O)NCc2ccco2)c2ccccc2)cc1 (configuration not stated),5,10,3,16,0.8,0.9
